# Source: paper PMC7862700, “An all-to-all approach to the identification of sequence-specific readers for epigenetic DNA modifications on cytosine”
# How the values were obtained:
# Experiment in all cases: DAPPL (digital affinity profiling via proximity ligation, sequencing); 10 mM Tris-HCl pH 7.5, 50 mM NaCl, 1 mM DTT, 4% glycerol, room temperature, 30 min; GST-TFs on glutathione beads, 16-mer random dsDNA library, 0.1% formaldehyde crosslink after washing; high values mean tight binding
# Details in all cases: protein: recombinant; tags: N-terminal GST; dsDNA, one strand shown
# FLI1 = target: T1, FLI1 (Homo sapiens, UniProt Q01543 1-452)
# T1 sequence: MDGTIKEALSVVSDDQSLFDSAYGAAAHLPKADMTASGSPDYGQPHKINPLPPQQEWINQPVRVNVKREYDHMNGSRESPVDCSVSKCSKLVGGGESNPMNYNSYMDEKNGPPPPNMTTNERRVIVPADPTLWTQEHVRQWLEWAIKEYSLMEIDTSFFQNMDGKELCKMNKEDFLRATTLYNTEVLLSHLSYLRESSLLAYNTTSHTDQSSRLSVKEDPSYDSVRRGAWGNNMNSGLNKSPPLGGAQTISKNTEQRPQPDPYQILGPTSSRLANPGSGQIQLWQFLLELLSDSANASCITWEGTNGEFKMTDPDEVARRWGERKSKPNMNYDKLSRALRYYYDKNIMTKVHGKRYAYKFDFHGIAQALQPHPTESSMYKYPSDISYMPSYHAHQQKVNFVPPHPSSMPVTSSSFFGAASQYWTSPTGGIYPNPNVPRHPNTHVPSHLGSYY
# Summary of the method: (§1)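 Binding signal is given per hexamer as its read frequency for a factor divided by its frequency in the tag-only sample. GST-fused human transcription factors were expressed in yeast, captured on glutathione beads, barcoded with DNA and pooled with that sample, then incubated with 200 nmole of a 16-mer random double-stranded DNA library in Tris/NaCl/DTT/glycerol buffer for 30 min at room temperature. The pools were then washed, crosslinked, proximity-ligated, amplified by PCR and sequenced on an Illumina NextSeq500.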
# ELK1 = target: T2, ELK1 (Homo sapiens, UniProt P19419 1-428)
# T2 sequence: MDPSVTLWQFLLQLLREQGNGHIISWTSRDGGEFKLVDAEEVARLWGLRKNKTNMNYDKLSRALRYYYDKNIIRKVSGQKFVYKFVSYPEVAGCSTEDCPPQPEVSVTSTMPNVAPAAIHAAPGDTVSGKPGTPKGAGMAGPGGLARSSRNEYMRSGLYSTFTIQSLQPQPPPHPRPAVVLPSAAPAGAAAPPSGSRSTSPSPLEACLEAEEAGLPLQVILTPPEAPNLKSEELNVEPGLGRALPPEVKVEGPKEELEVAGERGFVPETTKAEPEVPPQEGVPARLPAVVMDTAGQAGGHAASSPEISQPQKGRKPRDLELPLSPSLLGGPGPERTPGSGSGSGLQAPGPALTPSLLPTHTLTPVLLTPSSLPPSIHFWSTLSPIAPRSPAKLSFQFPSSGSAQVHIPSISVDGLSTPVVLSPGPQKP
# Summary of the method: as §1
# GABPA = target: T3, GABPA (Homo sapiens, UniProt Q06546 1-454)
# T3 sequence: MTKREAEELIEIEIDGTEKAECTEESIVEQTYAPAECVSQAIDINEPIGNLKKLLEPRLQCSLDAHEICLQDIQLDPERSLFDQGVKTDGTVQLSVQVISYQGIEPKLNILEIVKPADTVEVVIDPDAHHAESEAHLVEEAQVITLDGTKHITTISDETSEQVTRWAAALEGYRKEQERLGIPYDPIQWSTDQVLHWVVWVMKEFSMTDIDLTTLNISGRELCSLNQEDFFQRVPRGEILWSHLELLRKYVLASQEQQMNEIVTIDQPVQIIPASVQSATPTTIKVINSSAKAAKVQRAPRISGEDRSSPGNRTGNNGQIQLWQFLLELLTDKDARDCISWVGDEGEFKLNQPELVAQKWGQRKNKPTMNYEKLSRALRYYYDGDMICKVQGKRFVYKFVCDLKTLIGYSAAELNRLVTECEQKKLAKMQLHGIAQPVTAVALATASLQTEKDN
# Summary of the method: as §1
# ERG = target: T4, ERG (Homo sapiens, UniProt P11308 1-479)
# T4 sequence: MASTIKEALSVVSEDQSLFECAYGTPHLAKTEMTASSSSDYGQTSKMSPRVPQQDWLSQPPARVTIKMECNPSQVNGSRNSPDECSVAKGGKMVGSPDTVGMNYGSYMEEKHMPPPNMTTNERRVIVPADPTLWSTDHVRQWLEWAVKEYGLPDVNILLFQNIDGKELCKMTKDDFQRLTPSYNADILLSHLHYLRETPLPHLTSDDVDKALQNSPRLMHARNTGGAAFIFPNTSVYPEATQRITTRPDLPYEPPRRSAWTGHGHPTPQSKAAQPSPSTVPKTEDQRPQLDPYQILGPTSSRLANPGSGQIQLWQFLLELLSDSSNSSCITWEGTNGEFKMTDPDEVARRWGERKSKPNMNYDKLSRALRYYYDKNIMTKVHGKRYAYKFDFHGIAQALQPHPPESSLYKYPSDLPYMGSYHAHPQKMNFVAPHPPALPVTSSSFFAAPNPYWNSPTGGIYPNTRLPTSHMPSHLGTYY
# Summary of the method: as §1
# ELF1 = ELF1 (Homo sapiens, UniProt P32519 1-619)
# Chain of ELF1 (P32519 whole entry): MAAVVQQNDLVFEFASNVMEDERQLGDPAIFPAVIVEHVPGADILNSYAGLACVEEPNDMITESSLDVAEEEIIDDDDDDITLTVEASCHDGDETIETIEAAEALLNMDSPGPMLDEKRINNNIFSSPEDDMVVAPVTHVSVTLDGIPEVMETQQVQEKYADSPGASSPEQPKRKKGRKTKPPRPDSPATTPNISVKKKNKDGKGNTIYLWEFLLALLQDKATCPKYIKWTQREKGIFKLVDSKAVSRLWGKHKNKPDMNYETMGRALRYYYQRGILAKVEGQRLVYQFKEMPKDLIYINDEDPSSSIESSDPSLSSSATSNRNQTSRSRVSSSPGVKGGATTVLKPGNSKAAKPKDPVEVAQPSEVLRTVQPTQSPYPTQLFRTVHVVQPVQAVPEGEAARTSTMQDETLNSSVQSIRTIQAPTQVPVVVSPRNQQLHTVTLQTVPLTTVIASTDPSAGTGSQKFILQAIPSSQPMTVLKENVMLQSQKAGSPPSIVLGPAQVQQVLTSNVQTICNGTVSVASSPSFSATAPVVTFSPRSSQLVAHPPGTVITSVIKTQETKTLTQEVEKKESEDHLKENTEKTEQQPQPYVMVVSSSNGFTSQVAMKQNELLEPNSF
# Summary of the method: as §1
# EHF = target: T5, EHF (Homo sapiens, UniProt Q9NZC4 1-300)
# T5 sequence: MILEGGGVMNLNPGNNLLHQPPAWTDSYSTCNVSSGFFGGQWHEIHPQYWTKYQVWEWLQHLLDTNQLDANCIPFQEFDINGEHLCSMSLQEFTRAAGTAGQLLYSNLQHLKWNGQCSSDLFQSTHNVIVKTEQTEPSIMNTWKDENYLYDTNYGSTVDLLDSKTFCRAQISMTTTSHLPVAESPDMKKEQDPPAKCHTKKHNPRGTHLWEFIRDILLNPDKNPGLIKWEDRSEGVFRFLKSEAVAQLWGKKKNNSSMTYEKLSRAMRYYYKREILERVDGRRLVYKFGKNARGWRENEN
# Summary of the method: as §1
# SPI1 = SPI1 (Homo sapiens, UniProt P17947 1-270)
# Summary of the method: as §1
# SPIB = SPIB (Homo sapiens, UniProt Q01892 1-262)
# Chain of SPIB (Q01892 whole entry): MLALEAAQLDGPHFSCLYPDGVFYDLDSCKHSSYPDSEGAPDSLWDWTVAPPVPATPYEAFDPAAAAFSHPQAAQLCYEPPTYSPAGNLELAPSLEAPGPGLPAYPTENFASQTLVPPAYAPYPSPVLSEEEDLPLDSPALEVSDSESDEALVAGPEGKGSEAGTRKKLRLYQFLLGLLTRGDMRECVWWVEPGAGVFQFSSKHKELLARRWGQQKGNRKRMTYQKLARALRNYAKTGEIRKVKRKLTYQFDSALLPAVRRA
# Summary of the method: as §1
# ELK3 = target: T6, ELK3 (Homo sapiens, UniProt P41970 1-407)
# T6 sequence: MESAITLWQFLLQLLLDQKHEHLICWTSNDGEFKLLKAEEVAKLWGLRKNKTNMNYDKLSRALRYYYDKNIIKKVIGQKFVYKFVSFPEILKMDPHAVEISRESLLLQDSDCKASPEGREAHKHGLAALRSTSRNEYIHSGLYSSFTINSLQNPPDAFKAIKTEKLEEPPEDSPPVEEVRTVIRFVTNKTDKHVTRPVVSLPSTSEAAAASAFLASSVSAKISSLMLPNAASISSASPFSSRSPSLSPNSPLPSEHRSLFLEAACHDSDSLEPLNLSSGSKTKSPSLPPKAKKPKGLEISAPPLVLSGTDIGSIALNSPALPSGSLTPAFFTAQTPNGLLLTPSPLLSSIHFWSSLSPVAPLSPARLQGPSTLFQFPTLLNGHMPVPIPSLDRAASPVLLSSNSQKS
# Summary of the method: as §1
# FEV = target: T7, FEV (Homo sapiens, UniProt Q99581 1-238)
# T7 sequence: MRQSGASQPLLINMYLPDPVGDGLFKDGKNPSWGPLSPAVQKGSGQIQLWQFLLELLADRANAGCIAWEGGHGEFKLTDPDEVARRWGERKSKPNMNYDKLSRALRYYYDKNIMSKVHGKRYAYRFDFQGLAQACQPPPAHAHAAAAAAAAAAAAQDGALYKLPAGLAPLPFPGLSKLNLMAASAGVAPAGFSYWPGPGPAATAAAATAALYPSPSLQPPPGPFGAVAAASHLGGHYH
# Summary of the method: as §1
# ETV5 = ETV5 (Homo sapiens, UniProt P41161 1-510)
# Chain of ETV5 (P41161 whole entry): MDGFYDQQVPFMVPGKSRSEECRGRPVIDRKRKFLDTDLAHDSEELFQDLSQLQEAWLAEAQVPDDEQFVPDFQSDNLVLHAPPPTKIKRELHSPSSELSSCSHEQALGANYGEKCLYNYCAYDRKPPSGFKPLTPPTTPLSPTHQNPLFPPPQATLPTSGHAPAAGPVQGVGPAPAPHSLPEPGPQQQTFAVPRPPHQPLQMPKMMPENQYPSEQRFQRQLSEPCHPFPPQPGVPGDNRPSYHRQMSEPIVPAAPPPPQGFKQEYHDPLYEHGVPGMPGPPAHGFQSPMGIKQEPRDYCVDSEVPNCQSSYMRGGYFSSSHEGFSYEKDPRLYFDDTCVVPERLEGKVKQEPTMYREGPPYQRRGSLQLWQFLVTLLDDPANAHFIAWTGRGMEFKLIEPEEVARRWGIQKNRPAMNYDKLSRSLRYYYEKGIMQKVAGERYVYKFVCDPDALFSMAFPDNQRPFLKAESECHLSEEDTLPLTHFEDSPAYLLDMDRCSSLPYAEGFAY
# Summary of the method: as §1
# SPIC = target: T8, SPIC (Homo sapiens, UniProt Q8N5J4 1-248)
# T8 sequence: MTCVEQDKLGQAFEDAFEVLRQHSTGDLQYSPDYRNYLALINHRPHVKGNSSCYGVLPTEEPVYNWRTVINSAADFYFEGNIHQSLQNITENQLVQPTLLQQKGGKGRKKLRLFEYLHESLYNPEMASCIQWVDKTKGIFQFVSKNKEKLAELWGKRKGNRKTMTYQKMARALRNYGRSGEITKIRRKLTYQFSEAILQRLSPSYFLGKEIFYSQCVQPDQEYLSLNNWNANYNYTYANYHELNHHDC
# Summary of the method: as §1
# ELF4 = ELF4 (Homo sapiens, UniProt Q99607 1-663)
# Chain of ELF4 (Q99607 whole entry): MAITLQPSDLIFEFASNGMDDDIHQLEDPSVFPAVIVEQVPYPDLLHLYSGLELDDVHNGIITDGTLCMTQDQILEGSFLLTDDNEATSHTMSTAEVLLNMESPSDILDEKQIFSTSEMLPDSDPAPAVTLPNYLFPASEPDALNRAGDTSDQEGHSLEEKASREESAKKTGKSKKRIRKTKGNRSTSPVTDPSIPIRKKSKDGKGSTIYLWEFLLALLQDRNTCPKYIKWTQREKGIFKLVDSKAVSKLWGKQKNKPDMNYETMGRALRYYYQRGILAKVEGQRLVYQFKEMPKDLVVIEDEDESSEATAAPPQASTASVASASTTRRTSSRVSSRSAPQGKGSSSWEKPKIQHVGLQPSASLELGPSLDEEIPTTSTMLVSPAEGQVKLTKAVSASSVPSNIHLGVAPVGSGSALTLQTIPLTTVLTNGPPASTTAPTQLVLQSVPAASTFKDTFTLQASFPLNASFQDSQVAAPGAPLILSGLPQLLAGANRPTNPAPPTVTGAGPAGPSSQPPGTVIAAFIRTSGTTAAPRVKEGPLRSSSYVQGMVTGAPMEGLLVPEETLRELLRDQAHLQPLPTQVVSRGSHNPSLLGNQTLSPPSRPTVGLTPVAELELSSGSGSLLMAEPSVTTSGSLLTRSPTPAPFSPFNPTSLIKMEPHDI
# Summary of the method: as §1
# ELK4 = target: T9, ELK4 (Homo sapiens, UniProt P28324-2 1-405)
# T9 sequence: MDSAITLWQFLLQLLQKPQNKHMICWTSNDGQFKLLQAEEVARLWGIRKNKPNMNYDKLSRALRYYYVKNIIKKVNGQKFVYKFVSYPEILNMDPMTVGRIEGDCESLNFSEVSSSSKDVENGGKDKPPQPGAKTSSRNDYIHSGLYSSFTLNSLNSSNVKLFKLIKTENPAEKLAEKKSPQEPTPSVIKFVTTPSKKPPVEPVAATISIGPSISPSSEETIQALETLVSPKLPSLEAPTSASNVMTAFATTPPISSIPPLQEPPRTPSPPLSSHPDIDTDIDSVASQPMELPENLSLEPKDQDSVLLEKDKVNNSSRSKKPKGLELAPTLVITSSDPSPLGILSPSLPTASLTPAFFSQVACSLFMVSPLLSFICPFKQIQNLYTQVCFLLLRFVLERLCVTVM
# Summary of the method: as §1
# ETV2 = target: T10, ETV2 (Homo sapiens, UniProt O00321 1-342)
# T10 sequence: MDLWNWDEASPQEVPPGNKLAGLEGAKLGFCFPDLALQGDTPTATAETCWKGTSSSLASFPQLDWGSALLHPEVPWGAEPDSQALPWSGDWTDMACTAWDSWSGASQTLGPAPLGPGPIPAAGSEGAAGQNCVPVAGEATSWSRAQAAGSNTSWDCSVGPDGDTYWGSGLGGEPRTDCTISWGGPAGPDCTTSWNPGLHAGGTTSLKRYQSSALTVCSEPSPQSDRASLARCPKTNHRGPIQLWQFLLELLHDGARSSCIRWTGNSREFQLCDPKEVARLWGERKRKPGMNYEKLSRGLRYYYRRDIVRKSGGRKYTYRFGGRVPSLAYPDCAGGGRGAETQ
# Summary of the method: as §1
# ELF3 = target: T11, ELF3 (Homo sapiens, UniProt P78545 1-371)
# T11 sequence: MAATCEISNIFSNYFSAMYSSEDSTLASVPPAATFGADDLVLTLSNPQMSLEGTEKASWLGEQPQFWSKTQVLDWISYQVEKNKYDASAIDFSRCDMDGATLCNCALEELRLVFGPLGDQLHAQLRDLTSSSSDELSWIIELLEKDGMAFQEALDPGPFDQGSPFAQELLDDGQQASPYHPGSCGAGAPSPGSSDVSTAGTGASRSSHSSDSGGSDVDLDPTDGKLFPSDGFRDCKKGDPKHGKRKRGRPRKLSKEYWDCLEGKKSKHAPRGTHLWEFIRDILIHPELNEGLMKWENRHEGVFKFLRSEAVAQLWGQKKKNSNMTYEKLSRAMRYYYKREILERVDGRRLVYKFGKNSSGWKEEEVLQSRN
# Summary of the method: as §1
# ETV1 = ETV1 (Homo sapiens, UniProt P50549 1-477)
# Chain of ETV1 (P50549 whole entry): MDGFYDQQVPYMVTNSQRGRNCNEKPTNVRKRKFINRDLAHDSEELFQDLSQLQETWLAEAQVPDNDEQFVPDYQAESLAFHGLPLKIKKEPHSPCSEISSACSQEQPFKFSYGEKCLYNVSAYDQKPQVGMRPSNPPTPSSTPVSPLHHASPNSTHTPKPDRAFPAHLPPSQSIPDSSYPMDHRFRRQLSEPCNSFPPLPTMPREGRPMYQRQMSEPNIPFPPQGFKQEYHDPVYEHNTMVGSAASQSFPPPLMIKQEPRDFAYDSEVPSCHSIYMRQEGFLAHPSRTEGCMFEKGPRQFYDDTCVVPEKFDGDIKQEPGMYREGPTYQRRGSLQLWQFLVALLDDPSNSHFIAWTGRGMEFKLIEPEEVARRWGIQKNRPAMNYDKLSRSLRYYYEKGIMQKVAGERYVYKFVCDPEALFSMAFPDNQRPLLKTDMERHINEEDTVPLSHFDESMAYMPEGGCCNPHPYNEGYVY
# Summary of the method: as §1
Sequence,binding signal (FLI1),binding signal (ELK1),binding signal (GABPA),binding signal (ERG),binding signal (ELF1),binding signal (EHF),binding signal (SPI1),binding signal (SPIB),binding signal (ELK3),binding signal (FEV),binding signal (ETV5),binding signal (SPIC),binding signal (ELF4),binding signal (ELK4),binding signal (ETV2),binding signal (ELF3),binding signal (ETV1)
GCACAA,"1.1 fold enrichment (6-mer frequency, TF over GST control)","1.13 fold enrichment (6-mer frequency, TF over GST control)","1.09 fold enrichment (6-mer frequency, TF over GST control)","1.1 fold enrichment (6-mer frequency, TF over GST control)","1.09 fold enrichment (6-mer frequency, TF over GST control)","1.1 fold enrichment (6-mer frequency, TF over GST control)","1.05 fold enrichment (6-mer frequency, TF over GST control)","1.09 fold enrichment (6-mer frequency, TF over GST control)","1.12 fold enrichment (6-mer frequency, TF over GST control)","1.1 fold enrichment (6-mer frequency, TF over GST control)","1.07 fold enrichment (6-mer frequency, TF over GST control)","1.09 fold enrichment (6-mer frequency, TF over GST control)","1.11 fold enrichment (6-mer frequency, TF over GST control)","1.08 fold enrichment (6-mer frequency, TF over GST control)","1.03 fold enrichment (6-mer frequency, TF over GST control)","1.13 fold enrichment (6-mer frequency, TF over GST control)","1.04 fold enrichment (6-mer frequency, TF over GST control)"
CACCAT,"1.2 fold enrichment (6-mer frequency, TF over GST control)","1.16 fold enrichment (6-mer frequency, TF over GST control)","1.06 fold enrichment (6-mer frequency, TF over GST control)","1.08 fold enrichment (6-mer frequency, TF over GST control)","1.14 fold enrichment (6-mer frequency, TF over GST control)","1.12 fold enrichment (6-mer frequency, TF over GST control)","1.03 fold enrichment (6-mer frequency, TF over GST control)","1 fold enrichment (6-mer frequency, TF over GST control)","1.22 fold enrichment (6-mer frequency, TF over GST control)","1.05 fold enrichment (6-mer frequency, TF over GST control)","1.11 fold enrichment (6-mer frequency, TF over GST control)","1.06 fold enrichment (6-mer frequency, TF over GST control)","1.12 fold enrichment (6-mer frequency, TF over GST control)","1.21 fold enrichment (6-mer frequency, TF over GST control)","1.17 fold enrichment (6-mer frequency, TF over GST control)","1.1 fold enrichment (6-mer frequency, TF over GST control)","1.08 fold enrichment (6-mer frequency, TF over GST control)"
GGCCTC,"1.25 fold enrichment (6-mer frequency, TF over GST control)","1.2 fold enrichment (6-mer frequency, TF over GST control)","1.26 fold enrichment (6-mer frequency, TF over GST control)","1.19 fold enrichment (6-mer frequency, TF over GST control)","1.17 fold enrichment (6-mer frequency, TF over GST control)","1.21 fold enrichment (6-mer frequency, TF over GST control)","1.11 fold enrichment (6-mer frequency, TF over GST control)","1.18 fold enrichment (6-mer frequency, TF over GST control)","1.1 fold enrichment (6-mer frequency, TF over GST control)","1.07 fold enrichment (6-mer frequency, TF over GST control)","1.15 fold enrichment (6-mer frequency, TF over GST control)","1.01 fold enrichment (6-mer frequency, TF over GST control)","1.12 fold enrichment (6-mer frequency, TF over GST control)","1.17 fold enrichment (6-mer frequency, TF over GST control)","1.17 fold enrichment (6-mer frequency, TF over GST control)","1.05 fold enrichment (6-mer frequency, TF over GST control)","1.07 fold enrichment (6-mer frequency, TF over GST control)"
